# Reference: PubChem BioAssay (NCI)
# Values joined by “and” are separate entries in the source; they are usually repeats but may differ in a detail not shown here. Identical values can stand only once. About 83,000 compounds went through this panel and 20% of them were active in at least one assay; those are over-represented in the sample as a whole.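 Activity criterion: percent growth below 10, measured after cells in 96-well plates were exposed to a single compound concentration for 48 hours.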 Active and inactive are the calls of the source.
# Tested on: SW-620 colon
# Test: NCI-60 one-dose screen, 48 h (100 = growth as untreated, 0 = no growth, -100 = all killed)
# Settings: 10 µM unless noted
row,SMILES,growth
1,CCCCCCCCCCCCCCCCC(C(=O)O)C(O)(CC(=O)O)C(=O)O (stereo not given),101% (inactive) and -23.5% (active)
2,CCCCCCCCCCCCCCCc1ccc(N)c(OC2OC(CO)C(O)C(O)C2O)c1 (stereo not given),98.2% (inactive)
3,O=C(CO)C(O)C(O)C(O)C(O)CO (stereo not given),105% (inactive) and 100% (inactive)
4,O=C(Cc1ccccc1)c1ccc(O)c(Cl)c1,22.1% (inactive)
5,NC(Cc1c[nH]c2ccccc12)C(=O)O (stereo not given),111% (inactive) and 95.9% (inactive)
6,O=C(O)/C=C\C(=O)Nc1cccc2ccccc12,99.5% (inactive) and 106% (inactive)
7,O=C(/C=C/c1ccccc1)c1ccccc1,86.6% (inactive)
8,OC1COC(OCc2ccccc2)C(O)C1O (stereo not given),109% (inactive)
9,CC[C@H](CC[C@@H](C)[C@H]1CC[C@H]2[C@@H]3CC=C4C[C@@H](O)CC[C@]4(C)[C@H]3CC[C@]12C)C(C)C,110% (inactive) and 104% (inactive)
10,CC1=C/C(O)CC(=O)Cc2nc(co2)C(=O)N2CCC=C2C(=O)OC(C(C)C)C(C)/C=C\C(=O)NC/C=C\1 (stereo not given),59.9% (inactive)
11,COc1ccc(C(=O)CC(c2ccccc2)C(C#N)c2ccccc2)cc1 (stereo not given),91.1% (inactive)
12,CCCCOC(=O)/C=C\C(=O)NC(N)=O,57.1% (inactive)
13,CC(C)NC(=O)N/C=C(\C#N)C(N)=O,93.4% (inactive)
14,CC1CCC2(OC1)OC1CC3C4CC=C5CC(O)CCC5(C)C4CCC3(C)C1C2C (stereo not given),106% (inactive)
15,CCCCNc1ccc(Nc2ccccc2)cc1,84.3% (inactive)
16,Cn1cnc([N+](=O)[O-])c1Sc1ncn[nH]1,106% (inactive)
17,CCc1cc(C)cc(O)c1,107% (inactive)
18,CCCCOc1ccc(Nc2cc(Cl)ccc2C(=O)O)cn1,103% (inactive) and 101% (inactive)
19,CC1CCC(C(C)C)C(NNC(N)=O)C1 (stereo not given),98% (inactive)

row,SMILES,growth
1,COc1ccc(N/C=C/C2=[N+](C)c3ccccc3C2(C)C)c(OC)c1,92.7% (inactive)
2,O=C1OC(c2ccccc2)=N/C1=C\c1ccccc1,101% (inactive)
3,C/C(=C\c1ccccc1)c1ccccn1,105% (inactive)
4,COc1cc(C(O)C2C(=O)OCC2C2(c3ccc4c(c3)OCO4)SCCCS2)cc(OC)c1OC (stereo not given),102% (inactive)
5,CC1(C)COC(=S)N1,109% (inactive)
6,Brc1ccc(SSc2ccc(Br)cc2)cc1,84.2% (inactive)
7,CC(C)(O)C(=O)O,110% (inactive)
8,O=[N+]([O-])c1cccc(SSc2cccc([N+](=O)[O-])c2)c1,109% (inactive)
9,OCCN1CCCCCCC1,108% (inactive)
10,c1ccc(-c2nc3ccccc3s2)cc1,93.6% (inactive)
11,CCOC(=O)c1c(C)cc(=O)oc1C,110% (inactive)
12,CC(=O)NCC(=O)c1ccc([N+](=O)[O-])cc1,99.5% (inactive)
13,Fc1ccc([I+]c2ccc(F)cc2)cc1,55.9% (inactive)
14,Cc1cc2ccccc2cn1,104% (inactive) and 116% (inactive)
15,O=c1n(CC2CO2)c(=O)n(CC2CO2)c(=O)n1CC1CO1 (stereo not given),75.5% (inactive)
16,Nc1ccc2c(O)cc(S(=O)(=O)O)cc2c1,94.3% (inactive) and 95.3% (inactive)
17,O=C1CSC2=NCCN12,92% (inactive) and 93.4% (inactive)
18,O=C1c2c(O)ccc(O)c2C(=O)c2c(NCCNCCO)ccc(NCCNCCO)c21,-30.8% (active) and -81.8% (active)

# Tested on: MCF7 breast
# Test: as above
# Settings: 10 µM unless noted
row,SMILES,growth
1,CCCCCCCCCCCCCCCCC(C(=O)O)C(O)(CC(=O)O)C(=O)O (stereo not given),95.7% (inactive) and -2.93% (active)
2,CCCCCCCCCCCCCCCc1ccc(N)c(OC2OC(CO)C(O)C(O)C2O)c1 (stereo not given),93.7% (inactive)
3,O=C(CO)C(O)C(O)C(O)C(O)CO (stereo not given),101% (inactive) and 102% (inactive)
4,O=C(Cc1ccccc1)c1ccc(O)c(Cl)c1,20.4% (inactive)
5,NC(Cc1c[nH]c2ccccc12)C(=O)O (stereo not given),105% (inactive) and 98.5% (inactive)
6,O=C(O)/C=C\C(=O)Nc1cccc2ccccc12,97.3% (inactive) and 101% (inactive)
7,O=C(/C=C/c1ccccc1)c1ccccc1,-2.52% (active)
8,OC1COC(OCc2ccccc2)C(O)C1O (stereo not given),96% (inactive)
9,CC[C@H](CC[C@@H](C)[C@H]1CC[C@H]2[C@@H]3CC=C4C[C@@H](O)CC[C@]4(C)[C@H]3CC[C@]12C)C(C)C,107% (inactive) and 89.8% (inactive)
10,CC1=C/C(O)CC(=O)Cc2nc(co2)C(=O)N2CCC=C2C(=O)OC(C(C)C)C(C)/C=C\C(=O)NC/C=C\1 (stereo not given),71.8% (inactive)
11,COc1ccc(C(=O)CC(c2ccccc2)C(C#N)c2ccccc2)cc1 (stereo not given),93.4% (inactive)
12,CCCCOC(=O)/C=C\C(=O)NC(N)=O,81.1% (inactive)
13,CC(C)NC(=O)N/C=C(\C#N)C(N)=O,102% (inactive)
14,CC1CCC2(OC1)OC1CC3C4CC=C5CC(O)CCC5(C)C4CCC3(C)C1C2C (stereo not given),105% (inactive)
15,CCCCNc1ccc(Nc2ccccc2)cc1,67.3% (inactive)
16,Cn1cnc([N+](=O)[O-])c1Sc1ncn[nH]1,102% (inactive)
17,CCc1cc(C)cc(O)c1,98.3% (inactive)
18,CCCCOc1ccc(Nc2cc(Cl)ccc2C(=O)O)cn1,99.5% (inactive) and 107% (inactive)
19,Nc1ncnc2c1ncn2C1OC(COP(=O)(O)O)C(O)C1O (stereo not given),101% (inactive)

row,SMILES,growth
1,CC1CCC(C(C)C)C(NNC(N)=O)C1 (stereo not given),100% (inactive)
2,COc1ccc(N/C=C/C2=[N+](C)c3ccccc3C2(C)C)c(OC)c1,87.7% (inactive)
3,O=C1OC(c2ccccc2)=N/C1=C\c1ccccc1,98.4% (inactive)
4,C/C(=C\c1ccccc1)c1ccccn1,68.4% (inactive)
5,COc1cc(C(O)C2C(=O)OCC2C2(c3ccc4c(c3)OCO4)SCCCS2)cc(OC)c1OC (stereo not given),97.6% (inactive)
6,CC1(C)COC(=S)N1,105% (inactive)
7,Brc1ccc(SSc2ccc(Br)cc2)cc1,59.7% (inactive)
8,CC(C)(O)C(=O)O,93.8% (inactive)
9,O=[N+]([O-])c1cccc(SSc2cccc([N+](=O)[O-])c2)c1,93.7% (inactive)
10,OCCN1CCCCCCC1,99% (inactive)
11,c1ccc(-c2nc3ccccc3s2)cc1,80.3% (inactive)
12,CCOC(=O)c1c(C)cc(=O)oc1C,97.1% (inactive)
13,CC(=O)NCC(=O)c1ccc([N+](=O)[O-])cc1,96.5% (inactive)
14,Fc1ccc([I+]c2ccc(F)cc2)cc1,48.2% (inactive)
15,Cc1cc2ccccc2cn1,98.5% (inactive) and 101% (inactive)
16,O=c1n(CC2CO2)c(=O)n(CC2CO2)c(=O)n1CC1CO1 (stereo not given),42.5% (inactive)
17,Nc1ccc2c(O)cc(S(=O)(=O)O)cc2c1,95% (inactive) and 96.6% (inactive)
18,O=C1CSC2=NCCN12,92.7% (inactive) and 81.6% (inactive)
19,O=C1c2c(O)ccc(O)c2C(=O)c2c(NCCNCCO)ccc(NCCNCCO)c21,-42% (active)
